# ± gives the standard deviation of the averaged measurements. Over roughly 2,900 compounds, “NF-kB SEAP reporter activity, fold change vs agonist alone” has its median near 0.99; the highest 2% begin near 2.6. The full list was thinned out, with the highest values kept by preference.
# Legend:
# RAW-Dual [1] = test: NF-kB SEAP reporter activity, fold change vs agonist alone; cytotoxicity flag (confluency mask): not cytotoxic; higher = enhanced NF-kB activity
# Outline: (§1)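 Supernatant from RAW-Dual macrophages was read after 20 hours for IRF by QuantiLuc luminescence and for NF-κB by QuantiBlue absorbance at 620 nm. The cells (50,000 cells/well in DMEM, 384-well plates, 37 °C, 5% CO2) had received 50 nL of library stock by pin tool and, 1 h later, a PRR agonist. Reporter activity is expressed relative to agonist-alone wells as fold change, and wells were flagged cytotoxic if IncuCyte confluency was under 70% of agonist controls in both mask sets.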
# RAW-Dual [2] = test: NF-kB SEAP reporter activity, fold change vs agonist alone; higher = enhanced NF-kB activity; details: cytotoxicity flag (confluency mask): not cytotoxic
# Outline: as §1
# [3] = agonist: ODN 1826 (TLR9) 0.5 ug/mL
# [4] = agonist: Pam2CSK4 (TLR2/6) 0.1 ug/mL
# [5] = agonist: Pam3CSK4 (TLR2/1) 0.1 ug/mL
# [6] = library stock concentration (final ~1000-fold dilution): 10 mM, agonist: Imiquimod (TLR7) […]
# [7] = library stock concentration (final ~1000-fold dilution): 10 mM, agonist: MPLA (TLR4) […]
smiles,measurement,setting,value
Cl.N=C(N)NC(=O)c1nc(Cl)c(N)nc1N.O.O (library stock concentration (final ~1000-fold dilution): 10 mM water),NF-kB SEAP reporter activity,RAW-Dual [1]; agonist: LPS (TLR4) 0.1 ug/mL,1.07
same,NF-kB SEAP reporter activity,RAW-Dual [1]; [3],1.09
same,NF-kB SEAP reporter activity,RAW-Dual [1]; [4],0.993
same,NF-kB SEAP reporter activity,RAW-Dual [1]; [5],0.984
Cl.N=C(N)NC(=O)c1nc(Cl)c(N)nc1N.O.O,NF-kB SEAP reporter activity,"RAW-Dual [2]; library stock concentration (final ~1000-fold dilution): 10 mM water, agonist: Imiquimod (TLR7) […]",0.827
same,NF-kB SEAP reporter activity,"RAW-Dual [2]; library stock concentration (final ~1000-fold dilution): 10 mM water, agonist: MPLA (TLR4) […]",1.01
CC(C)(C)c1cc(C(=O)/C(C#N)=N/Nc2cccc(Cl)c2)no1 (library stock concentration (final ~1000-fold dilution): 10 mM),NF-kB SEAP reporter activity,RAW-Dual [1]; agonist: LPS (TLR4) 0.1 ug/mL,4.18
same,NF-kB SEAP reporter activity,RAW-Dual [1]; [3],1.16
same,NF-kB SEAP reporter activity,RAW-Dual [1]; [4],0.423
same,NF-kB SEAP reporter activity,RAW-Dual [1]; [5],0.673
Cn1nc(C(C)(C)C)cc1C(=O)NC(Cc1cccc(Cl)c1)C(=O)NCC#N (stereo not given),NF-kB SEAP reporter activity,RAW-Dual [2]; [6],0.765
same,NF-kB SEAP reporter activity,RAW-Dual [2]; [7],1.05
CC(C)(C)c1cc(C(=O)/C(C#N)=N/Nc2cccc(Cl)c2)no1,NF-kB SEAP reporter activity,RAW-Dual [2]; [6],1.11
same,NF-kB SEAP reporter activity,RAW-Dual [2]; [7],1.91
Cn1nc(C(C)(C)C)cc1C(=O)NC(Cc1cccc(Cl)c1)C(=O)NCC#N (stereo not given) (library stock concentration (final ~1000-fold dilution): 10 mM),NF-kB SEAP reporter activity,RAW-Dual [1]; agonist: LPS (TLR4) 0.1 ug/mL,1.13
same,NF-kB SEAP reporter activity,RAW-Dual [1]; [3],1.14
same,NF-kB SEAP reporter activity,RAW-Dual [1]; [4],0.947
same,NF-kB SEAP reporter activity,RAW-Dual [1]; [5],0.992
C=C1CCC2C(C)(CO)C(O)CCC2(C)C1C/C=C1/C(=O)OCC1O (stereo not given),NF-kB SEAP reporter activity,RAW-Dual [2]; [6],0.933 ± 0.078
same,NF-kB SEAP reporter activity,RAW-Dual [2]; [7],0.792 ± 0.1
C=C1CCC2C(C)(CO)C(O)CCC2(C)C1C/C=C1/C(=O)OCC1O (stereo not given) (library stock concentration (final ~1000-fold dilution): 10 mM),NF-kB SEAP reporter activity,RAW-Dual [1]; agonist: LPS (TLR4) 0.1 ug/mL,0.565 ± 0.2
same,NF-kB SEAP reporter activity,RAW-Dual [1]; [3],0.418 ± 0.039
same,NF-kB SEAP reporter activity,RAW-Dual [1]; [4],0.96 ± 0.18
same,NF-kB SEAP reporter activity,RAW-Dual [1]; [5],0.65 ± 0.11
Cc1ccc(NC(=O)c2ccnc(C(F)(F)F)c2)cc1-c1cc(OCCO)nc(N2CCOCC2)c1,NF-kB SEAP reporter activity,RAW-Dual [2]; [6],1.03
same,NF-kB SEAP reporter activity,RAW-Dual [2]; [7],0.836
Cc1ccc(NC(=O)c2ccnc(C(F)(F)F)c2)cc1-c1cc(OCCO)nc(N2CCOCC2)c1 (library stock concentration (final ~1000-fold dilution): 10 mM),NF-kB SEAP reporter activity,RAW-Dual [1]; agonist: LPS (TLR4) 0.1 ug/mL,1.01
same,NF-kB SEAP reporter activity,RAW-Dual [1]; [3],0.551
same,NF-kB SEAP reporter activity,RAW-Dual [1]; [4],0.265
same,NF-kB SEAP reporter activity,RAW-Dual [1]; [5],0.438
Nc1nc(NCCc2ccc(O)cc2)nc2nc(-c3ccco3)nn12 (library stock concentration (final ~1000-fold dilution): 10 mM),NF-kB SEAP reporter activity,RAW-Dual [1]; agonist: LPS (TLR4) 0.1 ug/mL,1.81
same,NF-kB SEAP reporter activity,RAW-Dual [1]; [3],1.56
same,NF-kB SEAP reporter activity,RAW-Dual [1]; [4],1.16
same,NF-kB SEAP reporter activity,RAW-Dual [1]; [5],1.41
CC(C)n1cnc2c(NCCc3ccc(O)cc3)nc(-c3csc4ccccc34)nc21,NF-kB SEAP reporter activity,RAW-Dual [2]; [6],2.38
same,NF-kB SEAP reporter activity,RAW-Dual [2]; [7],2.64
Nc1nc(NCCc2ccc(O)cc2)nc2nc(-c3ccco3)nn12,NF-kB SEAP reporter activity,RAW-Dual [2]; [6],1.7
same,NF-kB SEAP reporter activity,RAW-Dual [2]; [7],1.36
CC(C)C(CO)Nc1nc(Nc2cccc(Cl)c2)c2ncn(C(C)C)c2n1 (stereo not given) (library stock concentration (final ~1000-fold dilution): 10 mM),NF-kB SEAP reporter activity,RAW-Dual [1]; agonist: LPS (TLR4) 0.1 ug/mL,0.715
same,NF-kB SEAP reporter activity,RAW-Dual [1]; [3],1.05
same,NF-kB SEAP reporter activity,RAW-Dual [1]; [4],1.22
same,NF-kB SEAP reporter activity,RAW-Dual [1]; [5],0.679
CC(C)n1cnc2c(NCCc3ccc(O)cc3)nc(-c3csc4ccccc34)nc21 (library stock concentration (final ~1000-fold dilution): 10 mM),NF-kB SEAP reporter activity,RAW-Dual [1]; agonist: LPS (TLR4) 0.1 ug/mL,3.02
same,NF-kB SEAP reporter activity,RAW-Dual [1]; [3],1.56
same,NF-kB SEAP reporter activity,RAW-Dual [1]; [4],0.535
same,NF-kB SEAP reporter activity,RAW-Dual [1]; [5],0.662
CC(C)C(CO)Nc1nc(Nc2cccc(Cl)c2)c2ncn(C(C)C)c2n1 (stereo not given),NF-kB SEAP reporter activity,RAW-Dual [2]; [6],1.19
same,NF-kB SEAP reporter activity,RAW-Dual [2]; [7],1.14
C=C1CCC2C(C)(COC(=O)CCC(=O)O)C(OC(=O)CCC(=O)O)CCC2(C)C1C=CC1=CCOC1=O (stereo not given),NF-kB SEAP reporter activity,RAW-Dual [2]; [6],0.865
same,NF-kB SEAP reporter activity,RAW-Dual [2]; [7],1.03
C=C1CCC2C(C)(COC(=O)CCC(=O)O)C(OC(=O)CCC(=O)O)CCC2(C)C1C=CC1=CCOC1=O (stereo not given) (library stock concentration (final ~1000-fold dilution): 10 mM),NF-kB SEAP reporter activity,RAW-Dual [1]; agonist: LPS (TLR4) 0.1 ug/mL,1.34
same,NF-kB SEAP reporter activity,RAW-Dual [1]; [3],0.979
same,NF-kB SEAP reporter activity,RAW-Dual [1]; [4],1.26
same,NF-kB SEAP reporter activity,RAW-Dual [1]; [5],1.02
CN1CCN(CCCNc2ncc(Cl)c(-c3cc4c(C(=O)NC5CC5)cccc4s3)n2)CC1.Cl.Cl.Cl (library stock concentration (final ~1000-fold dilution): 10 mM),NF-kB SEAP reporter activity,RAW-Dual [1]; agonist: LPS (TLR4) 0.1 ug/mL,0.313 ± 0.14
same,NF-kB SEAP reporter activity,RAW-Dual [1]; [3],0.174 ± 0.0094
same,NF-kB SEAP reporter activity,RAW-Dual [1]; [4],0.0865 ± 0.0023
same,NF-kB SEAP reporter activity,RAW-Dual [1]; [5],0.134 ± 0.0077
CN1CCN(CCCNc2ncc(Cl)c(-c3cc4c(C(=O)NC5CC5)cccc4s3)n2)CC1.Cl.Cl.Cl,NF-kB SEAP reporter activity,RAW-Dual [2]; [6],0.215 ± 0.045
same,NF-kB SEAP reporter activity,RAW-Dual [2]; [7],0.2944 ± 0.00089
CCO.N#CC(=C(\N)Sc1ccccc1N)/C(C#N)=C(/N)Sc1ccccc1N,NF-kB SEAP reporter activity,RAW-Dual [2]; [6],0.206
same,NF-kB SEAP reporter activity,RAW-Dual [2]; [7],0.236
CCO.N#CC(=C(\N)Sc1ccccc1N)/C(C#N)=C(/N)Sc1ccccc1N (library stock concentration (final ~1000-fold dilution): 10 mM),NF-kB SEAP reporter activity,RAW-Dual [1]; agonist: LPS (TLR4) 0.1 ug/mL,0.241
same,NF-kB SEAP reporter activity,RAW-Dual [1]; [3],0.368
same,NF-kB SEAP reporter activity,RAW-Dual [1]; [4],0.0792
same,NF-kB SEAP reporter activity,RAW-Dual [1]; [5],0.146
CCn1cc(C(=O)O)c(=O)c2c(N)c(F)c(NC3CCCCC3)cc21 (library stock concentration (final ~1000-fold dilution): 10 mM),NF-kB SEAP reporter activity,RAW-Dual [1]; agonist: LPS (TLR4) 0.1 ug/mL,4.89
same,NF-kB SEAP reporter activity,RAW-Dual [1]; [3],2.9
same,NF-kB SEAP reporter activity,RAW-Dual [1]; [4],1.85
same,NF-kB SEAP reporter activity,RAW-Dual [1]; [5],3.32
CCOC(=O)c1ccc(NC2CCCCC2)c(N)c1 (library stock concentration (final ~1000-fold dilution): 10 mM),NF-kB SEAP reporter activity,RAW-Dual [1]; agonist: LPS (TLR4) 0.1 ug/mL,2.07
same,NF-kB SEAP reporter activity,RAW-Dual [1]; [3],1.28
same,NF-kB SEAP reporter activity,RAW-Dual [1]; [4],0.963
same,NF-kB SEAP reporter activity,RAW-Dual [1]; [5],1.09
CCn1cc(C(=O)O)c(=O)c2cc(F)c(N3CCN(C)CC3)cc21.CS(=O)(=O)O (library stock concentration (final ~1000-fold dilution): 10 mM),NF-kB SEAP reporter activity,RAW-Dual [1]; agonist: LPS (TLR4) 0.1 ug/mL,0.962
same,NF-kB SEAP reporter activity,RAW-Dual [1]; [3],1.03
same,NF-kB SEAP reporter activity,RAW-Dual [1]; [4],1.11
same,NF-kB SEAP reporter activity,RAW-Dual [1]; [5],1.12
CCn1cc(C(=O)O)c(=O)c2cc(F)c(N3CCN(C)CC3)cc21.CS(=O)(=O)O,NF-kB SEAP reporter activity,RAW-Dual [2]; [6],0.916
same,NF-kB SEAP reporter activity,RAW-Dual [2]; [7],0.878

# — the supplement of paper PMC10037445
